# In the supplement of paper PMC11738630:
# System: Salmonella enterica serovar Typhimurium 14028s
# Assay: approximate change in surviving CFU after surface colonization relative to water-only control (log10 CFU/mL change); higher = more surviving bacteria (less inhibition of surface colonization)
# Conditions: not stated (Biolog proprietary concentration), surface: plastic 96-well plate, 20-24 h at 25 °C
smiles,measurement,setting,value
OC[C@@H](O)[C@@H](O[C@H]1O[C@H](CO)[C@@H](O)[C@H](O)[C@H]1O)[C@H](O)[C@@H](O)CO [Maltitol],approximate change in surviving CFU (log10),"Biolog plate: PM2, Biolog well: C5",1.37
O=C(CO)[C@@H](O)[C@H](O)[C@H](O)CO[C@H]1O[C@H](CO)[C@@H](O)[C@H](O)[C@H]1O [Palatinose],approximate change in surviving CFU (log10),"Biolog plate: PM2, Biolog well: C12",0.751
OC[C@H]1O[C@H](OC[C@H]2O[C@H](OC[C@H]3O[C@H](O[C@]4(CO)O[C@H](CO)[C@@H](O)[C@@H]4O)[C@H](O)[C@@H](O)[C@@H]3O)[C@H](O)[C@@H](O)[C@H]2O)[C@H](O)[C@@H](O)[C@H]1O [Stachyose],approximate change in surviving CFU (log10),"Biolog plate: PM2, Biolog well: D5",1.37
OC[C@@H](O)[C@H](O)[C@@H](O)CO [Xylitol],approximate change in surviving CFU (log10),"Biolog plate: PM2, Biolog well: D8",1.01
CC(=O)N[C@@H](CO)[C@@H](O)[C@H](O)[C@H](O)CO [N-Acetyl-D-Glucosaminitol],approximate change in surviving CFU (log10),"Biolog plate: PM2, Biolog well: D9",0.944
CC(O)(CC(=O)O)C(=O)O (stereo not given) [Citramalic Acid],approximate change in surviving CFU (log10),"Biolog plate: PM2, Biolog well: E4",0.687
O=C(O)c1ccccc1O [2-Hydroxy Benzoic Acid (Salicylic Acid)],approximate change in surviving CFU (log10),"Biolog plate: PM2, Biolog well: E6",-1.72
O=C(O)c1ccc(O)cc1 [4-Hydroxy Benzoic Acid],approximate change in surviving CFU (log10),"Biolog plate: PM2, Biolog well: E7",-0.58
C[C@@H](O)CC(=O)O [b-Hydroxy Butyric Acid],approximate change in surviving CFU (log10),"Biolog plate: PM2, Biolog well: E8",-0.215
COC(=O)[C@@H](C)O [D-Lactic Acid Methyl Ester],approximate change in surviving CFU (log10),"Biolog plate: PM2, Biolog well: F1",-0.15
C/C=C/C=C/C(=O)O [Sorbic Acid],approximate change in surviving CFU (log10),"Biolog plate: PM2, Biolog well: F9",-2.68
NC(=O)NC(N)=O [Biuret],approximate change in surviving CFU (log10),"Biolog plate: PM3, Biolog well: A6",-0.258
N[C@H](CCC(=O)O)C(=O)O [D-Glutamic Acid],approximate change in surviving CFU (log10),"Biolog plate: PM3, Biolog well: C6",0.837
NC(=O)NCCC[C@H](N)C(=O)O [L-Citrulline],approximate change in surviving CFU (log10),"Biolog plate: PM3, Biolog well: C10",0.665
CC(=O)N[C@@H](CCC(=O)O)C(=O)O [N-Acetyl-L-Glutamic Acid],approximate change in surviving CFU (log10),"Biolog plate: PM3, Biolog well: D1",0.751
NCCO [Ethanolamine],approximate change in surviving CFU (log10),"Biolog plate: PM3, Biolog well: D9",-0.408
NCCCCN=C(N)N [Agmatine],approximate change in surviving CFU (log10),"Biolog plate: PM3, Biolog well: D12",-0.193
Nc1[nH]cnc2ncnc1-2 [Adenine],approximate change in surviving CFU (log10),"Biolog plate: PM3, Biolog well: F2",-0.515
Nc1nc2c(ncn2[C@@H]2O[C@H](CO)[C@@H](O)[C@H]2O)c(=O)[nH]1 [Guanosine],approximate change in surviving CFU (log10),"Biolog plate: PM3, Biolog well: F7",-0.172
O=C1NC(=O)C(=O)C(=O)N1 [Alloxan],approximate change in surviving CFU (log10),"Biolog plate: PM3, Biolog well: G4",-3.16
O=C(O)CCC(=O)O [Succinic Acid],approximate change in surviving CFU (log10),"Biolog plate: PM1, Biolog well: A5",0.515
OC[C@@H](O)[C@@H](O)[C@H](O)[C@@H](O)CO [D-Sorbitol],approximate change in surviving CFU (log10),"Biolog plate: PM1, Biolog well: B2",1.61
"CC(O)CO (stereo not given) [1,2-Propanediol]",approximate change in surviving CFU (log10),"Biolog plate: PM1, Biolog well: D4",-0.3
CCCCCCCC/C=C\CCCCCCCC(=O)OCCOCC(OCCO)C1OCC(OCCO)C1OCCO (stereo not given) [Tween 80],approximate change in surviving CFU (log10),"Biolog plate: PM1, Biolog well: E5",-0.58
OC[C@H]1O[C@H](O[C@H]2[C@H](O)[C@@H](O)[C@@H](O[C@H]3[C@H](O)[C@@H](O)[C@@H](O)O[C@@H]3CO)O[C@@H]2CO)[C@H](O)[C@@H](O)[C@@H]1O [Maltotriose],approximate change in surviving CFU (log10),"Biolog plate: PM1, Biolog well: E10",1.82
NCC(=O)N[C@@H](CC(=O)O)C(=O)O [Glycyl-L-Aspartic Acid],approximate change in surviving CFU (log10),"Biolog plate: PM1, Biolog well: F1",0.929
OCC1OC(OC2C(CO)OC(O)C(O)C2O)C(O)C(O)C1O [D-Cellobiose],approximate change in surviving CFU (log10),"Biolog plate: PM1, Biolog well: F11",1.2
CC(=O)CC(=O)O [Acetoacetic Acid],approximate change in surviving CFU (log10),"Biolog plate: PM1, Biolog well: G7",0.172
COC(=O)C(C)=O [Methyl Pyruvate],approximate change in surviving CFU (log10),"Biolog plate: PM1, Biolog well: G10",0.0644
NCC(=O)N1CCC[C@H]1C(=O)O [Glycyl-L-Proline],approximate change in surviving CFU (log10),"Biolog plate: PM1, Biolog well: H1",0.58
CC(=O)C(=O)O [Pyruvic Acid],approximate change in surviving CFU (log10),"Biolog plate: PM1, Biolog well: H8",-0.494
OC[C@H]1O[C@@H](O[C@H]2[C@H](O)[C@@H](O)[C@H](O[C@H]3[C@H](O)[C@H](O)[C@H](O[C@@H]4[C@H](O)[C@H](O)[C@H](O)O[C@@H]4CO)O[C@@H]3CO)O[C@@H]2CO)[C@@H](O)[C@@H](O)[C@@H]1O [Mannan],approximate change in surviving CFU (log10),"Biolog plate: PM2, Biolog well: A11",0.837
OC[C@@H](O)C(O)[C@H](O)CO [D-Arabitol],approximate change in surviving CFU (log10),"Biolog plate: PM2, Biolog well: B6",1.37
OC[C@@H](O)[C@@H](O)CO [i-Erythritol],approximate change in surviving CFU (log10),"Biolog plate: PM2, Biolog well: B10",1.35
OC[C@@H]1OC(O)[C@@H](O)[C@H](O)[C@H]1O (stereo partly drawn) [L-Glucose],approximate change in surviving CFU (log10),"Biolog plate: PM2, Biolog well: C2",1.22
OC[C@@H](O)[C@@H](O[C@@H]1O[C@H](CO)[C@H](O)[C@H](O)[C@H]1O)[C@H](O)[C@@H](O)CO [Lactitol],approximate change in surviving CFU (log10),"Biolog plate: PM2, Biolog well: C3",1.05
CO[C@@H]1OC[C@@H](O)[C@H](O)[C@H]1O [b-Methyl-D-Xyloside],approximate change in surviving CFU (log10),"Biolog plate: PM2, Biolog well: C11",-0.215
OCc1ccccc1O[C@@H]1O[C@H](CO)[C@@H](O)[C@H](O)[C@H]1O [Salicin],approximate change in surviving CFU (log10),"Biolog plate: PM2, Biolog well: D2",0.0215
OC[C@@]12OC[C@@H](O1)[C@@H](O)[C@@H](O)[C@@H]2O [Sedoheptulosan],approximate change in surviving CFU (log10),"Biolog plate: PM2, Biolog well: D3",0.451
CCCCCCCCCC(=O)O [Capric Acid],approximate change in surviving CFU (log10),"Biolog plate: PM2, Biolog well: E1",-0.88
